SMILES strings stand for the structures. About 83,000 compounds went through this panel and 20% of them were active in at least one assay; those are over-represented in the sample as a whole.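 Results are percent growth after 48 hours of single-concentration exposure. 100 means growth as in untreated cells, lower positive values show inhibition; negative values down to -100 show cell death.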 Values without a mark were called inactive. Active and inactive are the calls of the source. How the source made its calls: active means growth percent below 10; inactive means the rest.

Holding throughout (assay): NCI-60 one-dose screen, 48 h (100 = growth as untreated, 0 = no growth, -100 = all killed)
Holding throughout (conditions): 10 µM unless noted

The test system of assay [1] is NCI-H23 lung.
The test system of assay [2] is NCI-H226 lung.
For assay [3], the system named is NCI-H322M lung.
The subject of assay [4] is HOP-62 NSCLC.
For assay [5], the system named is NCI-H460 lung.
Assay [6] has as its system HOP-92 NSCLC.
Assay [7] deals with NCI-H522 lung.
The subject of assay [8] is 786-0 renal.
Assay [9] concerns COLO 205 colon.
The test system of assay [10] is DU-145 prostate.
Assay [11] relates to K-562 leukemia.
The test system of assay [12] is MALME-3M melanoma.
Assay [13] deals with MDA-MB-231 breast.
Assay [14] has as its system RXF 393 renal.
In assay [15] the test system is SF-268 CNS.
Assay [16] has as its system SF-295 CNS.
The test system of assay [17] is SF-539 CNS.
Assay [18] relates to UACC-257 melanoma.
Assay [19] has as its system M14 melanoma.
Assay [20] has as its system A549/ATCC NSCLC.

As to `CN1CCN(c2cc(Nc3cc(C4CC4)[nH]n3)nc(Nc3ccc(CC(=O)NCc4cccc(F)c4)cc3)n2)CC1`, the growth in [1] is 23.2%; in [2], 3.21% (active); in [3], 20.5%; in assay [4], 8.32% (active); in assay [5], 13%; in [6], -15.6% (active). The growth in assay [7] was 61.2%; in assay [8] it was 18.3%; in assay [9], -54.9% (active); in [10], 41.7%; in [11], 20.7%; in assay [12] it was 34.7%. Moreover, the growth in [13] is 14.4%; in assay [14] it was -56.5% (active); in assay [15], 30.2%; in assay [16], 49.4%; in [17], -22.9% (active); in [18], 40.9%. The growth in assay [19] is 23.7%.

With `COc1ccc(C(C)=O)cc1S(=O)(=O)Nc1c(N)nc(SC)[nH]c1=O`, the growth was 91.3% in assay [1]; 104% in assay [2]; 96.9% in assay [3]; 110% in [4]; 103% in [5]; 115% in assay [6]. The growth in [7] was 98.6%; in [8] it was 102%; in [9], 101%; in assay [10], 107%; in [11] it was 93%; in assay [12], 96.4%. Moreover, the growth was 111% in assay [13]; 107% in assay [14]; 96.1% in [15]; 98.1% in assay [16]; 108% in assay [17]; 103% in [18]. The growth in [19] is 94.8%.

Take `Cn1ccc(=O)c(C(=O)Nc2nsc3ccc([N+](=O)[O-])cc23)c1`: the growth was 91.3% in [1]; 76.7% in assay [2]; 45.2% in assay [3]; 96.4% in assay [4]; 48.2% in assay [5]; 41.2% in assay [6]. For the same molecule, the growth in assay [7] is 53.3%; in assay [8] it was 56.2%; in assay [9], 76.9%; in assay [10], 63.2%; in assay [11], 78.3%; in [12] it was 65.7%. Besides, the growth was 47.9% in assay [13]; 35.9% in assay [14]; 74.9% in assay [15]; 110% in [16]; 77.6% in [17]; 89.6% in assay [18].

Turning to `COc1cc2nc3cc([N+](=O)[O-])ccc3c(NCCNCC(C)O)c2cc1OC` (stereo unspecified), the growth in assay [1] was -27.8% (active); in [2], -11.1% (active); in assay [3], -11.9% (active); in [4], -19.2% (active); in assay [5], -40.2% (active); in assay [6], -42.1% (active). Further, the growth was -26.6% (active) in assay [7]; -26.8% (active) in assay [20]; -3.6% (active) in assay [8]; -7.42% (active) in [10]; 0.179% (active) in assay [11]; -74.1% (active) in assay [12]. For the same molecule, the growth in [13] was -39.5% (active); in assay [14] it was -56% (active); in [15], -15.4% (active); in [16] it was 17.1%; in assay [17], -21.6% (active); in [18] it was -56% (active). Also, the growth in assay [19] is -66.1% (active).

For `NS(=O)(=O)c1ccc(N=Nc2c(O)n(Cc3ccccc3)c3ccc(Cl)cc23)cc1`, the growth in assay [1] was 91.2%; in [2], 34.1%; in assay [3] it was 84%; in [4] it was 64.3%; in assay [5] it was 64.9%; in assay [6] it was 97.8%. In addition, the growth in [7] was 69.1%; in assay [20], 82.9%; in assay [8], 48%; in assay [10] it was 87.3%; in assay [11] it was 82.4%; in [12], 70.5%. The growth in assay [13] was 75.9%; in assay [14], 45.5%; in [15] it was 65.2%; in assay [16] it was 93.7%; in assay [17] it was 61.5%; in [18], 92.1%. For the same molecule, the growth in [19] was 88.1%.

`Cc1ccc2c(c1)=C/C(=C\c1cc(-c3ccccc3)oc1O)C(=O)N=2`: the growth in assay [1] was 95.3%; in assay [2] it was 106%; in assay [3], 104%; in assay [4], 101%; in assay [5], 113%; in assay [7], 97.4%. Further, the growth in [20] was 105%; in assay [8], 91.4%; in [9] it was 108%; in [10] it was 104%; in [11], 91.7%; in assay [12], 110%. Besides, the growth in assay [13] was 116%; in [14], 106%; in assay [15], 91.6%; in [16], 93.1%; in assay [17], 101%; in assay [18], 109%. Also, in assay [19], the growth was 90.6%.

Take `O=C1Nc2ccccc2/C1=C/c1nc2ccccc2c(=O)[nH]1`: the growth was 75.8% in assay [1]; 94.5% in assay [2]; 101% in assay [3]; 76.3% in assay [4]; 95.1% in [5]; 94.1% in assay [7]. Moreover, the growth is 100% in assay [20]; 104% in assay [8]; 117% in [9]; 99.3% in [10]; 86.2% in assay [11]; 92.8% in assay [12]. Besides, the growth in assay [13] is 84.5%; in [14] it was 96%; in assay [15], 94.6%; in assay [16] it was 101%; in assay [17], 93.6%; in [18], 104%. Besides, in assay [19], the growth is 82.2%.

For `Clc1cc(Cl)c(Cl)c(-c2nnc(SCc3ccncc3Br)o2)c1`, the growth in assay [1] was 87.7%; in assay [2], 98%; in assay [3] it was 102%; in assay [4], 82.5%; in [5], 95.9%; in assay [7] it was 83.8%. In addition, the growth is 153% in assay [20]; 93.7% in [8]; 110% in assay [9]; 99.9% in assay [10]; 69.5% in assay [11]; 100% in assay [12]. For the same molecule, the growth was 93.3% in assay [13]; 128% in [14]; 97.8% in [15]; 95.2% in [16]; 90.9% in assay [17]; 103% in [18]. Further, the growth in assay [19] was 97.9%.
